MsrA inhibitor – bovine MsrA enzyme inhibitors, primary screen, biochemical, absorbance, HTS | inhibition, % at 15.5 µM | AID 651718, 2012 | purified bovine MsrA, absorbance read-out | hit rate 0.75% among 360,000; in the data active means inhibition above about 4.5%
PKA-R1A activ – activators of PKA-R1A holoenzyme, primary screen, biochemical, fluorescence polarization, Cy5-IP20, bovine R1A, mouse PKAc. cAMP-dependent protein kinase type I-alpha regulatory subunit (Bos taurus) + …. PKA-R1A dissociation; scaled: DMSO 0%, 113 µM cGMP 100%. activation, % at 11.4 µM. hit rate 0.083% among 340,000. AID 504707, 2011;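 active means percent activation above the mean of all tested compounds plus 3 SD, cut at about 19% in these data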;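 further: higher means more PKAc released from R1A so a rise in polarization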
bovine MsrA act – bovine MsrA enzyme activators, primary screen, biochemical, absorbance, HTS. Methionine sulfoxide reductase A (Bos taurus). purified bovine MsrA, absorbance read-out. activation, % at 10.6 µM. hit rate 0.3% among 360,000; in the data active means activation above about 7.5%
Mot1-301 SUMO – yeast Mot1-301 growth rescue at high temperature, primary screen, SUMOylation pathway inhibitor project, S. cerevisiae, ATP luminescence, 38.5C. S. cerevisiae Mot1-301 growth rescue; percent above DMSO median, 100 means doubled. growth rescue, % at 18.8 µM. hit rate 1% among 320,000;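 active means every valid replicate shows activation above 250% relative to neutral control wells; inactive means the rest, any valid replicate at or below 250%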
PKA-R2B activ – activators of PKA-R2B holoenzyme, primary screen, biochemical, fluorescence polarization, Cy5-IP20, human. activation, % at 11.4 µM. PKA-R2B holoenzyme dissociation; R2B truncated from residue 108, S112A mutant; 0% DMSO only, 100% 113 µM cGMP. hit rate 0.079% among 340,000;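 active means activation above a cutoff set at the mean over all compounds plus 3 SD, cut at about 18% in these data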;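 further: higher means more holoenzyme dissociation and a rise in polarization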
Target sequence (P31323 whole entry, looked up, other chains not shown, the tested form may be a part): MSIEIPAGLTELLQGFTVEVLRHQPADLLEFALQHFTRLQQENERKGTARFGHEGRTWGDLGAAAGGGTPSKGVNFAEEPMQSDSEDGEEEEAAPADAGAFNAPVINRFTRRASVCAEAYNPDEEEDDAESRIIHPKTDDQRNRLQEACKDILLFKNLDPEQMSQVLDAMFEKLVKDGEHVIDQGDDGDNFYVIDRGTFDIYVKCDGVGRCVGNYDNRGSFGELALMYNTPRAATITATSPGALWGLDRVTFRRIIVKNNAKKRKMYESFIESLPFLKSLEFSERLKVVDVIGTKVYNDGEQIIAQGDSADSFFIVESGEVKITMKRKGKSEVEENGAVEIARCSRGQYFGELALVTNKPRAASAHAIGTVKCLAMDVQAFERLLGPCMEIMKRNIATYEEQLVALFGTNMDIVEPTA
MsrA act confirm – bovine MsrA activators, retest, confirmation, biochemical, absorbance, HTS; AID 602270, 2012; shares compounds with bovine MsrA act; hit rate 12% among 1,000; purified bovine MsrA, absorbance read-out; activation, % at 10.6 µM; in the data active means activation above about 4%;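 further: enzyme coupled to thioredoxin and thioredoxin reductase with NADPH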
Hits are given with their value; 0 = inactive; - = no result shown; ! = not confirmed by another sample. Only some compounds are listed: those with a hit (about 2% of all), similar ones and a draw of the others.

SMILES | MsrA inhibitor | PKA-R1A activ | bovine MsrA act | Mot1-301 SUMO | PKA-R2B activ | MsrA act confirm
CCCC1CCC(c2nc(-c3cccnc3)no2)CC1 (stereo not given) | 0 | 0 | 0 | 0 | 0 | -
O=C(O)CCCC(=O)Nc1nc(-c2ccc(F)cc2)cs1 | 0 | 0 | 0 | 0 | 0 | -
O=C(NCCc1ccc(Cl)cc1)C(=O)Nc1cc2c3c(c1)CC(=O)N3CCC2 | 0 | 0 | 16.7 | 0 | 0 | 0
COc1ccc(-c2csc(NC(=O)C3=COCCO3)n2)cc1OC | 0 | 0 | 10.5 | - | 0 | 0
Cc1ccc(S(=O)(=O)N2CCCc3nc(-c4ccccc4)ccc32)cc1 | 0 | - | - | - | - | -
O=C(NCc1ccccc1)[C@@H]1CCCN1C(=O)[C@H]1CCCN1C(=O)c1ccccc1Cl | 0 | - | - | - | - | -
CCN1CCN(Cc2ccc(NC(=O)c3ccc(C)c(NC(=O)C[C@@H]4NC(=O)[C@H](Cc5ccccc5)NC4=O)c3)cc2C(F)(F)F)CC1 | 0 | 0 | 7.7! | 0 | 0 | 0
O=C(O)CCC(=O)c1ccc(C2CCCCCC2)cc1 | 0 | - | 13.1 | - | - | 0
CNC(=S)Nc1sc2c(c1C(=O)OC)CCC2 | 0 | 0 | 8.4 | - | 0 | 0
Cc1nnc2nc(N)[nH]n2c1=O | 0 | - | - | - | - | -
Cc1ccc(S(=O)(=O)Nc2cccc3cccnc23)cc1 | 0 | 0 | 11 | 0 | 0 | 0
COc1ccc(NS(=O)(=O)c2cc(NC(=O)c3ccc(F)cc3)ccc2OC)cc1 | 0 | 0 | 9.7 | 0 | 0 | 0
C=CCn1c(Sc2nnc(C)s2)nc2c1c(=O)[nH]c(=O)n2C | 0 | 0 | 0 | 0 | 0 | -
CCOC(=O)c1csc(N)n1 | 0 | 0 | 0 | 0 | 0 | -
CC(=O)NC1(c2ccc(F)cc2)CCN(C(=O)Nc2ccc(F)cc2F)CC1 | 0 | 0 | 8.6 | 0 | 0 | 0
CCN1CCN(C(=O)c2ccc3c(=O)n(C4CCCC4)c(=S)[nH]c3c2)CC1 | 0 | 0 | 8.8 | 0 | 0 | 0
CC(=O)NNC(=O)CN1C(=O)/C(=C/c2ccccc2)SC1=S | 0 | 0 | 0 | 0 | 0 | -
O=C(c1ccccc1)N1CCN(C(=O)c2cc3ccccc3o2)CC1 | 0 | 0 | 7.7 | 0 | 0 | 0
Nc1[nH]c(C(=O)c2ccccc2)c(-c2ccc(Br)cc2)c1C(=O)c1ccccc1 | 0 | - | - | - | - | -
O=C(Nc1cccc(C(=O)N2CCOCC2)c1)c1ccccc1 | 0 | 0 | 0 | 0 | 0 | -
O=S(=O)(Nc1ccccc1Cl)c1ccc(NS(=O)(=O)c2cccs2)cc1 | 0 | 0 | 7.7 | 0 | 0 | 0
O=C(NCC1CCCO1)c1cc2n(n1)C(C(F)(F)F)CC(c1ccc(Br)cc1)N2 (stereo not given) | 0 | 0 | 10.9 | 0 | 0 | 0
COCc1[nH]nc2c1C(c1ccc(C)cc1)N(c1ccc(OC)cc1)C2=O (stereo not given) | 0 | - | - | - | - | -
Cc1ccc(N=Nc2cc(C)ccc2O)c(C)c1 | 0 | 0 | 10.5 | 0 | 0 | 0
Cc1ccc2[nH]c3c(c2c1)CN(C(=O)CN1CCN(c2ccccn2)CC1)CC3 | 0 | 0 | 10 | 0 | 0 | 4.0
SMILES | MsrA inhibitor | PKA-R1A activ | bovine MsrA act | Mot1-301 SUMO | PKA-R2B activ | MsrA act confirm
Cc1cccc(C)c1OCC(=O)NNC(=O)CNC(=O)c1ccc(OC(F)F)cc1 | 0 | 0 | 8.1 | 0 | 0 | 0
O=c1[nH]c(=S)[nH]cc1Oc1ccc(Cl)cc1 | 0 | 0 | 9.0 | - | 0 | 4.2
CCCCCCCCCCCCNC[C@@H]1CSCCS(=O)(=O)N1 | 0 | - | - | - | - | -
O=S1(=O)N[C@H](Cc2ccccc2)COc2cccc(NCCO)c21 | 0 | - | - | - | - | -
Cc1ccc(OCc2nc3ccccc3n2C(C(=O)Nc2c(C)cccc2C)C2CC2)cc1 (stereo not given) | 0 | - | - | - | - | -
CC1CC(C(F)(F)F)n2ncc(C(=O)O)c2N1 (stereo not given) | 0 | 0 | 0 | 0 | 0 | -
O=Nc1ccc(Cl)cn1 | 0 | - | - | - | - | -
O=C(NCCc1ccc(F)cc1)C(=O)Nc1cc2c3c(c1)CC(=O)N3CCC2 | 0 | 0 | 0 | 0 | 0 | -
O=C(COc1ccccc1Cl)c1ccc2c(c1)CCCC2 | 0 | 0 | 8.3 | 0 | 0 | 0
COc1ccc(N)cc1CN1CCN(c2ncc(Cc3ccccc3)cn2)CC1 | 0 | - | - | - | - | -
COc1ccc(NC(=O)CSCC(=O)Nc2ccc(S(=O)(=O)N3CCCCC3)cc2)cc1 | 0 | 0 | 0 | 0 | 0 | -
CCC(=O)N/N=C/c1ccc(-c2ccc([N+](=O)[O-])cc2)o1 | 0 | 0 | 0 | 0 | 0 | -
O=C1CSC(c2cccnc2)N1c1ccccc1 (stereo not given) | 0 | 0 | 0 | 0 | 0 | -
CCOC(=O)C1(Cc2ccccc2)CCN(Cc2csc(C(C)=O)c2)CC1 | 0 | 0 | 9.8 | 0 | 0 | 0
CC(NC(=O)c1ccc(CS(=O)(=O)c2ccc(Cl)cc2)o1)c1ccc2c(c1)OCCO2 (stereo not given) | 0 | 0 | 8.6 | 0 | 0 | 0
CN(C)S(=O)(=O)c1ccc(Cl)c(NC(=O)COC(=O)CNS(=O)(=O)c2c(F)cccc2F)c1 | 0 | 0 | 8.8 | - | 0 | 0
O=S(=O)(NC1=NCCCCC1)c1ccc2ccccc2c1 | 0 | 0 | 9.0 | 0 | 0 | 0
CN(C(=O)CSc1ncnc2c(-c3cccs3)nsc12)C1CCCCC1 | 0 | - | - | - | - | -
O=[N+]([O-])c1ccc(Sc2nc3ccccc3o2)c([N+](=O)[O-])c1 | 0 | 0 | 7.7 | 0 | 0 | 0
CN(C)c1cccc(C(=O)N2CCCC(CCC(=O)N3CCN(c4ccccn4)CC3)C2)c1 (stereo not given) | 0 | 0 | 0 | 0 | 0 | -
c1cc(SSc2ccncc2)ccn1 | 0 | 0 | 10.2 | 0 | 0 | 0
CCC(C)NCCOc1ccc(Br)cc1 (stereo not given) | 0 | 0 | 0 | 0 | 0 | -
COc1cccc(NC(=O)C(C)OC(=O)c2n[nH]c3ccccc23)c1 (stereo not given) | 0 | 0 | 16.1 | 0 | 0 | 0
CCOc1ccc2oc(C(=O)OCC(=O)N3C(C)CCCC3C)c(C)c2c1 (stereo not given) | 0 | 0 | 8.7 | 0 | 0 | 0
CNc1snc(C)c1C(=O)OC(C)C(=O)Nc1cccc(OC)c1 (stereo not given) | 0 | 0 | 0 | 0 | 0 | -
CCOC(=O)[C@H]1[C@H]2COc3ccc(OC)cc3[C@@H]2N2C(=O)CN(Cc3ccc(C)cc3)C(=O)[C@@]12C | 0 | 0 | 14.0 | 0 | 0 | 0
CN(Cc1ccccc1)C(=O)c1cccc(NC(=O)C2CCCN(C(=O)OC(C)(C)C)C2)c1 (stereo not given) | 0 | 0 | 7.7 | 0 | 0 | 0

Screening data: PubChem, several laboratories
